Results from PubChem BioAssay.
Activity calls are given as the source filed them.

How the values were obtained:
[1] = tested on: Plasmodium falciparum Sir2 (PF13_0152, Sir2A); test: Plasmodium falciparum Sir2A binding compounds – biochemical, small-molecule microarray, 635 nm fluorescence, primary screen (AID 1098); conditions: fluorescence 635 nm, higher = more signal;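 note: score merges spot fluorescence intensity with its signal-to-noise ratio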
[2] = probe aDKK1 binding to arrayed compounds – biochemical, biotinylated probe, 635/667 nm fluorescence, primary screen (AID 1099); conditions: small-molecule microarray, higher = more signal;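 note: score merges 667nm spot fluorescence with signal to noise across triplicate slides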
[3] = probe aCHRDL2 binding to arrayed compounds – biochemical, biotinylated probe, 635/667 nm fluorescence, primary screen (AID 1100); conditions: small-molecule microarray, higher = more signal
[4] = change in splice reporter luminescence, either direction, cell-based, HEK293, spliceosome inhibition project, primary screen (AID 1101); conditions: HEK293 splicing luciferase reporter, 24 h, higher = more signal, called active from +8 up or from −8 down;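 note: HEK293 cells carrying a splicing-competent luciferase reporter gene; test concentration not given here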
[5] = biological target: Fibroblast growth factor 10 (Homo sapiens) (UniProt O15520); test: compounds binding fibroblast growth factor 10 – biochemical, small-molecule microarray, 635 nm fluorescence, primary screen (AID 1102); conditions: FGF10 binding, fluorescence 635 nm, higher = more signal
Sequence of Fibroblast growth factor 10 (Homo sapiens) (O15520 whole entry, looked up): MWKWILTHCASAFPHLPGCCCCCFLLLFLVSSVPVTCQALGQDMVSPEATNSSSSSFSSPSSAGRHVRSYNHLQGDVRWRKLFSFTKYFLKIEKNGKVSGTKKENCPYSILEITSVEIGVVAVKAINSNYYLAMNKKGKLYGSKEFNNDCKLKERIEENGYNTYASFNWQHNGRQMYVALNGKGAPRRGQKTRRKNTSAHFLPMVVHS

[6] = tested on: glycogen synthase kinase-3 (GSK3A per assay name; protocol says GSK3B); test: compounds binding glycogen synthase kinase-3 – biochemical, small-molecule microarray, 635 nm fluorescence, GSK3A, primary screen (AID 1103); conditions: fluorescence 635 nm, higher = more signal; note: the record names both GSK3A and GSK3B
[7] = biological target: Epidermal growth factor receptor (Homo sapiens) (UniProt P00533); test: compounds binding epidermal growth factor receptor – biochemical, small-molecule microarray, 635 nm fluorescence, primary screen (AID 1104); conditions: EGFR binding, higher = more signal;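 note: score merges 667 nm emission intensity with spot signal to noise over triplicate slides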
Sequence of Epidermal growth factor receptor (Homo sapiens) (P00533 whole entry, looked up): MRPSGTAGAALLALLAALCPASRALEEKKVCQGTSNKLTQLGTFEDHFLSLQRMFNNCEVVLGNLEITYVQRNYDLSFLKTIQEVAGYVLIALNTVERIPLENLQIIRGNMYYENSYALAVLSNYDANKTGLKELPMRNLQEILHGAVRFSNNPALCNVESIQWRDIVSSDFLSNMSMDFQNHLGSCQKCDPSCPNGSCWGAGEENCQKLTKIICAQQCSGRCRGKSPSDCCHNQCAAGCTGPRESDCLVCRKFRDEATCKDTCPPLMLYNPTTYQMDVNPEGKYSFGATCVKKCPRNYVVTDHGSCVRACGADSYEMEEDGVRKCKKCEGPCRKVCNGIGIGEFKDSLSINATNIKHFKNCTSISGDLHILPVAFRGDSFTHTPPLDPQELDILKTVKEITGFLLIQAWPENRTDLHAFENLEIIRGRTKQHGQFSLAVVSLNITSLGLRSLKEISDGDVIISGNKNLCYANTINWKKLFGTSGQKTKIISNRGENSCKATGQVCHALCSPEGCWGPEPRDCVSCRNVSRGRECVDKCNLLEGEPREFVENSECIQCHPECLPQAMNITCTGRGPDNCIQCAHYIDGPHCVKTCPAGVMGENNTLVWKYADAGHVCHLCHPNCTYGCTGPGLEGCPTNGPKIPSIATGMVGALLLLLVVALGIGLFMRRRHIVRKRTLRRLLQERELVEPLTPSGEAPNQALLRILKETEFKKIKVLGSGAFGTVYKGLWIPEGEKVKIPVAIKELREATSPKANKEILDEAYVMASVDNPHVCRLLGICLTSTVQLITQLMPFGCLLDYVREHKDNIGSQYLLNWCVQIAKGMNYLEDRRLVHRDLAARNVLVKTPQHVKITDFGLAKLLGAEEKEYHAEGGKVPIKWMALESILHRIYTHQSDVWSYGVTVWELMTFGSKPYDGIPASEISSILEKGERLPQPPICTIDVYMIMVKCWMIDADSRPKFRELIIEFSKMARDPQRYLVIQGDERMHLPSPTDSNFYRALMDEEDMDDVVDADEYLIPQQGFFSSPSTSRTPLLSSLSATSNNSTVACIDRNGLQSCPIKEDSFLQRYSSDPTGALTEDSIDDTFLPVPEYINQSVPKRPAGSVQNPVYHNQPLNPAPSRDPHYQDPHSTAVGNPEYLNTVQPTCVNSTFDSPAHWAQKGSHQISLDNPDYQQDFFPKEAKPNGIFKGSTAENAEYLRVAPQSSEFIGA

[8] = biological target: Follistatin-related protein 3 (Homo sapiens) (UniProt O95633); test: compounds binding follistatin-related protein 3 – biochemical, small-molecule microarray, 635 nm fluorescence, primary screen (AID 1105); conditions: FSTL3 binding, higher = more signal;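 note: score merges emission near 667 nm and signal to noise per printed spot across three slides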
Sequence of Follistatin-related protein 3 (Homo sapiens) (O95633 whole entry, looked up): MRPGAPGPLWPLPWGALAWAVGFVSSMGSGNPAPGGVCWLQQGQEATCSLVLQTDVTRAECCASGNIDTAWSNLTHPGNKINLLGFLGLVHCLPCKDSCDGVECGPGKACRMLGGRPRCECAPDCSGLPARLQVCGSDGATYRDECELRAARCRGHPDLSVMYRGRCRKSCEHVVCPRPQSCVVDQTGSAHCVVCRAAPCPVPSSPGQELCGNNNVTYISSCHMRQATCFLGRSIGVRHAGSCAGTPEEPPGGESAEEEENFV

[9] = biological target: Dickkopf-related protein 1 (Homo sapiens) (UniProt O94907); test: small molecules binding DKK1 protein – biochemical, small-molecule microarray, 635 nm fluorescence scan, primary screen (AID 1106); conditions: higher = more signal;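 note: score merges emission near 667 nm with signal to noise over three replicate slides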
Sequence of Dickkopf-related protein 1 (Homo sapiens) (O94907 whole entry, looked up): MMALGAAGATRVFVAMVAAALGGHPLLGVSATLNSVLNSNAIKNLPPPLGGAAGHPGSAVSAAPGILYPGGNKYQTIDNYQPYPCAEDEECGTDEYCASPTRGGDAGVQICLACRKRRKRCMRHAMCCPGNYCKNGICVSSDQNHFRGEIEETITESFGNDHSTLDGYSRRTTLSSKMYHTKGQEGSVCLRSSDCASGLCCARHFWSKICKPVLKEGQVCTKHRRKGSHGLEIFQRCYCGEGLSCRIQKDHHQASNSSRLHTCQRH

[10] = tested on: Inhibin beta A chain (activin A); test: small molecules binding activin A – biochemical, small-molecule microarray, 635 nm fluorescence scan, primary screen (AID 1107); conditions: INHBA, higher = more signal;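 note: mouse activin A protein probed at 4.33 µg/mL on printed slides; score merges bound-protein fluorescence near 667 nm with spot signal-to-noise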
[11] = tested on: Human papillomavirus type 1a protein E7 (residues 44-93); test: small molecules binding HPV E7 44-93 – biochemical, small-molecule microarray, residues 44-93, 635 nm fluorescence, primary screen (AID 1108); conditions: fluorescence 635 nm, higher = more signal;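 note: E7 fragment applied at 1 µg/mL in TBST for 1 h at 4 C; score combines spot fluorescence with its signal to noise ratio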
[12] = hepatitis C replication reporter changes, two-sided – Huh7 cells, luciferase reporter, HCV replication inhibitor project, primary screen (AID 1109); conditions: Huh7 HCV replicon luciferase reporter, 48 h; higher = more signal;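 note: huh7 hepatoma cells harbouring a luciferase neomycin HCV replicon reporter; luciferase luminescence as measure of HCV replicon replication; test concentration not given here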
[13] = biological target: Left-right determination factor 2 (Homo sapiens) (UniProt O00292); test: small molecules binding LEFTY2 protein – biochemical, small-molecule microarray, 635 nm fluorescence scan, primary screen (AID 1110); conditions: higher = more signal
Sequence of Left-right determination factor 2 (Homo sapiens) (O00292 whole entry, looked up): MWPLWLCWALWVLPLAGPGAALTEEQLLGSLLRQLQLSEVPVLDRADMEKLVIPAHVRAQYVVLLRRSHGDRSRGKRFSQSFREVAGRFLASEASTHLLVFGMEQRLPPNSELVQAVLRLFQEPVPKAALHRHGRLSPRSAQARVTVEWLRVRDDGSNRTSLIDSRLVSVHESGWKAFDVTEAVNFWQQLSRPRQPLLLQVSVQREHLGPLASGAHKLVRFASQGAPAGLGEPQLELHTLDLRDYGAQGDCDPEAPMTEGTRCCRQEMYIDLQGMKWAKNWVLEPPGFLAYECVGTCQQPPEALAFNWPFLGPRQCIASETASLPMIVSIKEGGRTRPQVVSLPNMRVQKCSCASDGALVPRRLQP

[14] = biological target: Calmodulin-1 (Homo sapiens) (UniProt P0DP23); test: small molecules binding calmodulin-1 with EGTA – biochemical, small-molecule microarray, Cy5-labelled CALM1, profiling panel (AID 1111); conditions: Cy5-CALM1 binding fluorescence, higher = more signal;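 note: labelled calmodulin applied in Tris saline Tween buffer holding calcium plus EGTA and DTT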
[15] = biological target: Calmodulin-1 (Homo sapiens) (UniProt P0DP23); test: small molecules binding Ca-loaded calmodulin-1 – biochemical, small-molecule microarray, Cy5-labelled CALM1, plus calcium, artefact control for SMM control-protein annotation, profiling panel (AID 1112); conditions: Cy5-CALM1 binding fluorescence, higher = more signal;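 note: score merges spot fluorescence with signal to noise from triplicate slides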
[16] = probe aWnt5a binding to arrayed compounds – biochemical, biotinylated probe, 635/667 nm fluorescence, primary screen (AID 1113); conditions: small-molecule microarray, higher = more signal;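 note: score merges 667 nm fluorescence intensity with signal-to-noise per printed feature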
[17] = probe aShh binding to arrayed compounds – biochemical, biotinylated probe, 635/667 nm fluorescence, primary screen (AID 1114); conditions: small-molecule microarray, higher = more signal;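 note: probe is biotin-labelled aShh protein from a stem cell growth factor screen; measures binding of labelled protein to compounds printed on the slide; score merges feature fluorescence at 667 nm with signal-to-noise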
[18] = probe aNog binding to arrayed compounds – biochemical, biotinylated probe, 635/667 nm fluorescence, primary screen (AID 1115); conditions: small-molecule microarray, higher = more signal;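 note: probe is biotinylated aNog protein used at 0.15 µg/mL for 1 h at 4 C; z-score combines 667 nm fluorescence of each spot with its signal to noise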
[19] = biological target: Torsin-1A-interacting protein 1 (Homo sapiens) (UniProt Q5JTV8); test: compound microarray binding of lysate hLAP1 – cell lysate, small-molecule microarray, COS7 lysate, 635/667 nm fluorescence, primary screen (AID 1116); conditions: 635 nm fluorescence, higher = more signal
Sequence of Torsin-1A-interacting protein 1 (Homo sapiens) (Q5JTV8 whole entry, looked up): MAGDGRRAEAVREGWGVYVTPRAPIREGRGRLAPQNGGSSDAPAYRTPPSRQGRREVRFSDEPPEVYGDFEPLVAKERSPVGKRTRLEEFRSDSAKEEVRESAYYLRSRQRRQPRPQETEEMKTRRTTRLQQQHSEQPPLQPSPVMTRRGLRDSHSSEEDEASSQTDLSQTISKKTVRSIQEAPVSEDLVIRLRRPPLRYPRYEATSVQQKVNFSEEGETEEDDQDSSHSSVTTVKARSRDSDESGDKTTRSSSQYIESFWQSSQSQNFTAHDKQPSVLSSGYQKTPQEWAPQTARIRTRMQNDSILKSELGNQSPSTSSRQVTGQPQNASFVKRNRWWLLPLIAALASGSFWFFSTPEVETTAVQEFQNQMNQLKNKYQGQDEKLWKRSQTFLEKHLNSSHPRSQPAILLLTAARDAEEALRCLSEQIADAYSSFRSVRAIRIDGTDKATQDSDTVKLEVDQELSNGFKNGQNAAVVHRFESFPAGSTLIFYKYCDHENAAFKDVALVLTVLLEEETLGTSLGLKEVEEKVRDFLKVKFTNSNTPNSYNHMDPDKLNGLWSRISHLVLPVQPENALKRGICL

[20] = biological target: Alpha-bungarotoxin (Bungarus multicinctus) (UniProt P60615); test: compounds binding labelled alpha-BTX control protein – biochemical, small-molecule microarray, Alexa647 label, 635/667 nm fluorescence, artefact control for SMM control protein annotation, profiling panel (AID 1117); conditions: alpha-BTX-A647 binding fluorescence, higher = more signal
Sequence of Alpha-bungarotoxin (Bungarus multicinctus) (P60615 whole entry, looked up): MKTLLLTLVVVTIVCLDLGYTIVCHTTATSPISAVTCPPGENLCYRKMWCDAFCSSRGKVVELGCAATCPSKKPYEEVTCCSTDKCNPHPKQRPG

| Compound | composite z-score [1] | composite z-score [2] | composite z-score [3] | z-score [4] | composite z-score [5] | composite z-score [6] | composite z-score [7] | composite z-score [8] | composite z-score [9] | composite z-score [10] | composite z-score [11] | z-score [12] | composite z-score [13] | composite z-score [14] | composite z-score [15] | composite z-score [16] | composite z-score [17] | composite z-score [18] | composite z-score [19] | composite z-score [20] |
| --- | --- | --- | --- | --- | --- | --- | --- | --- | --- | --- | --- | --- | --- | --- | --- | --- | --- | --- | --- | --- |
| CCN1C(=O)[C@H]2[C@H]3[C@H](O)C=CC(=O)[C@@H]3CC[C@H]2C1=O | 0.163 | -0.094 | -0.484 | 0.403 (inactive) | 0.402 | 0.743 | 0.378 | 0.548 | 0.444 | -0.114 | 0.907 | 0.305 | 0.503 | 0.0903 | -0.528 | -0.126 | -0.13 | 0.0658 | 0.694 | 0.45 |
| O=C1[C@H]2[C@H]3[C@H](O)[C@H](O)CC(=NO[C@@H]4O[C@H](CO)[C@@H](O)[C@H](O)[C@H]4O)[C@@H]3CC[C@H]2C(=O)N1Cc1ccc2c(c1)OCO2 | 0.456 | -0.174 | -0.576 | 0.0977 (inactive) | 0.422 | 0.708 | 0.4 | 0.521 | 0.921 | -0.292 | 1.13 | 0.363 | 0.387 | 0.0102 | -0.566 | -0.0519 | -0.403 | -0.244 | 0.715 | 0.378 |
| O=C1[C@H]2[C@H]3[C@H](O)[C@H](O)CC(=NOCc4ccccc4)[C@H]3CC[C@H]2C(=O)N1C[C@@H]1CCCO1 | 0.565 | 0.114 | -0.418 | 0.0221 (inactive) | 0.863 | 0.632 | 0.582 | 0.728 | 1.11 | -0.209 | 0.536 | 0.188 | 0.873 | 0.0951 | -0.223 | -0.0685 | -0.138 | 0.0715 | 0.278 | 0.0902 |
| CC(C)=C1C(=O)C(c2ccccc2)=C2CN3C(=O)N(CCc4ccccc4)C(=O)[C@]3(Cc3ccc(F)cc3)[C@H]21 | -0.0467 | 0.993 | 1.21 | 0.762 (inactive) | -0.625 | -0.643 | -2.06 | -0.655 | -1.92 | 0.51 | 0.891 | -0.864 | -1.67 | 0.327 | 0.32 | 0.229 | 0.0431 | -0.761 | -0.248 | -0.547 |
| CO[C@H]1COC(=O)[C@H](C)NC(=O)[C@@H](C)COC(=O)CC=C[C@@H]1C | 1.38 | -0.369 | -0.786 | -0.794 (inactive) | 0.63 | 0.857 | 0.767 | 0.0078 | 0.829 | -0.249 | -0.0574 | -0.504 | 0.348 | -0.239 | -0.514 | 0.0502 | 0.432 | 0.131 | 0.687 | 0.53 |
| CN(C)C(=O)[C@@]1(Cc2ccccc2)N=C(c2ccc(OCCCO)cc2)O[C@H]1c1ccccc1CN=[N+]=[N-] | 1.2 | 1.44 | 1.35 | 0.32 (inactive) | 1.47 | 0.777 | -0.194 | 0.732 | 0.0591 | 0.784 | 1.1 | -2.14 | -0.068 | 2.47 | 1.26 | 0.313 | 0.64 | -0.18 | 2.95 | 2.62 |
| CC(=O)OC[C@H]1O[C@@H](ON=C[C@@H](C)[C@H](OCc2ccccc2)C(C)C)[C@H](OC(C)=O)[C@@H](OC(C)=O)[C@@H]1OC(C)=O | -0.0075 | 0.129 | 0.169 | 0.14 (inactive) | -0.167 | 0.623 | 0.338 | -0.39 | -1.22 | -1.82 | 0.162 | -0.518 | 0.619 | 0.336 | -0.815 | -0.0754 | -0.19 | -0.144 | -0.563 | 0.226 |
| O=C(NN=C1C[C@@H](O)[C@@H](O)[C@@H]2[C@@H]3C(=O)N(c4cccc(Oc5ccccc5)c4)C(=O)[C@@H]3CC[C@H]12)OCc1ccccc1 | 0.373 | 0.0708 | 0.408 | 0.0933 (inactive) | -0.113 | -0.281 | 0.116 | -0.146 | -0.0924 | 0.242 | -0.142 | -0.597 | 0.0075 | 0.0088 | -0.312 | -0.0664 | 0.3 | 0.116 | -0.0681 | 1.05 |
| CC(C)[C@H](NC(=O)OC(C)(C)C)[C@@H](O)CC(=O)OC(C)(C)C | -1.02 | -0.298 | -0.215 | -0.566 (inactive) | -0.658 | -1.38 | -0.664 | -0.746 | -0.327 | 0.0055 | -2.46 | -0.59 | -0.428 | -0.32 | -0.275 | -0.0977 | -0.147 | -0.241 | -0.68 | -0.232 |
| C=CCOC(=O)[C@H]1[C@@H]2C(=O)O[C@@H](c3ccccc3)[C@@H](c3ccccc3)N2[C@@H](c2ccc(OCCOC(=O)[C@H]3C[C@H]4C(=O)N5CCC[C@H]5C(=O)N4[C@H]3c3cccc(OCCO)c3)cc2)[C@]12C(=O)Nc1ccc(I)cc12 | 2.03 | 2.12 | 1.36 | 1.1 (inactive) | 1.4 | 1.37 | 1.02 | 1.41 | 1.22 | 1.47 | 1.43 | -0.38 | 1.29 | 2 | 0.977 | 0.995 | 1.97 | 2.7 | 3.33 | 1.69 |
| COCCOC(=O)N1C(=O)[C@@]2(c3cc(C#CC4(O)CCCCCC4)ccc31)[C@H](C(=O)N1CCN(c3ncccn3)CC1)[C@H]1C(=O)O[C@H](c3ccccc3)[C@H](c3ccccc3)N1[C@@H]2c1ccc(OCCO)cc1 | 1.4 | 0.0932 | -0.0616 | -0.702 (inactive) | 1.18 | 1.3 | 0.729 | 1.19 | 0.738 | 0.274 | 1.01 | -1.38 | 0.519 | 0.942 | 0.0751 | 0.0136 | 0.637 | 0.42 | 0.889 | 1.33 |
